From PMC7862700, “An all-to-all approach to the identification of sequence-specific readers for epigenetic DNA modifications on cytosine”

How the values were obtained:
Experiment in all cases: DAPPL (digital affinity profiling via proximity ligation, sequencing); 10 mM Tris-HCl pH 7.5, 50 mM NaCl, 1 mM DTT, 4% glycerol, room temperature, 30 min; GST-TFs on glutathione beads, 16-mer random dsDNA library, 0.1% formaldehyde crosslink after washing; high values mean tight binding
Conditions in all cases: protein: recombinant; tags: N-terminal GST; dsDNA, one strand shown
FLI1 = molecular target: T1, FLI1 (Homo sapiens, UniProt Q01543 1-452)
T1 sequence: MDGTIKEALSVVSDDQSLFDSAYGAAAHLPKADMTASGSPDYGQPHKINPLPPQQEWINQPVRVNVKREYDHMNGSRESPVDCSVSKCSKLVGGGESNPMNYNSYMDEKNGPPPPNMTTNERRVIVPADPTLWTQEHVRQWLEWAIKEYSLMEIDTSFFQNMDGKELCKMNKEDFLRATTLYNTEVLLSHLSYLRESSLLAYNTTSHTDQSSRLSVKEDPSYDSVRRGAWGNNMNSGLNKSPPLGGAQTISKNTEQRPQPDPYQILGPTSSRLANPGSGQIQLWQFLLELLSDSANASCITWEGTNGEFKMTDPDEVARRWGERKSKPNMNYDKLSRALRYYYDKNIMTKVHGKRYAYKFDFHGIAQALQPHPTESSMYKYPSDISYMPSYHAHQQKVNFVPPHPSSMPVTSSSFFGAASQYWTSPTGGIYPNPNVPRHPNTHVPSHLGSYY
Procedure, shortened: (§1)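 Sequencing on an Illumina NextSeq500 followed washing, crosslinking with 0.1% formaldehyde, proximity ligation (BsaI/T4 ligase, 1 h, 37 °C) and PCR amplification of pools that had been incubated for 30 min at room temperature with 200 nmole of a random double-stranded 16-mer DNA library in Tris/NaCl/DTT/glycerol buffer. Each pool held DNA-barcoded human transcription factors, expressed in yeast as GST fusions and captured on glutathione beads, plus a tag-only sample. Binding signal is a hexamer's read frequency for a factor divided by its frequency in the tag-only sample.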

ELK1 = molecular target: T2, ELK1 (Homo sapiens, UniProt P19419 1-428)
T2 sequence: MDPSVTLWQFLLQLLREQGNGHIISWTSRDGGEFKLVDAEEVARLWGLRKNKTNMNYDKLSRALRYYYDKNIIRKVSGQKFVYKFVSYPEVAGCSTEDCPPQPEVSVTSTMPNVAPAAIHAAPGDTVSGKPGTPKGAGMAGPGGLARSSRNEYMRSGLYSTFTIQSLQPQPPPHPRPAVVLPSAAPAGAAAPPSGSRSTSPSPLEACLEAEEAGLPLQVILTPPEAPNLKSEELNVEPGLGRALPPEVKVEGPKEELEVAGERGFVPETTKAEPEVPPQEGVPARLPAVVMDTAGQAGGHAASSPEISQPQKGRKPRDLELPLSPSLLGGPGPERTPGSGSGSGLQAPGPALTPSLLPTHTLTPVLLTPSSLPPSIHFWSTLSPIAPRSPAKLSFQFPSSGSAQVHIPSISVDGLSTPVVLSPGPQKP
Procedure, shortened: as §1

GABPA = molecular target: T3, GABPA (Homo sapiens, UniProt Q06546 1-454)
T3 sequence: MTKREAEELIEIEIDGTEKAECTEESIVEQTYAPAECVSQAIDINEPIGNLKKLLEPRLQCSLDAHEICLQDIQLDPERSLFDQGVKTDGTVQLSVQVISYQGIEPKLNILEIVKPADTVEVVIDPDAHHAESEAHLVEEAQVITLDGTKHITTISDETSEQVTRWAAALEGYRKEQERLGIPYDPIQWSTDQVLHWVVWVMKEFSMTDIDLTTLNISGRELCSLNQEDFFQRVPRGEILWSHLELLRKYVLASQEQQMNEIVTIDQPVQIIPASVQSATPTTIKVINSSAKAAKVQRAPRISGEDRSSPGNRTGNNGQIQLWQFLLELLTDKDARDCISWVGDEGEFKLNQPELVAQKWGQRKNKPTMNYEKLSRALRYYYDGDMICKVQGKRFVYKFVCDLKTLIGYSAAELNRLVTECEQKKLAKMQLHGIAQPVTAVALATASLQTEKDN
Procedure, shortened: as §1

ERG = molecular target: T4, ERG (Homo sapiens, UniProt P11308 1-479)
T4 sequence: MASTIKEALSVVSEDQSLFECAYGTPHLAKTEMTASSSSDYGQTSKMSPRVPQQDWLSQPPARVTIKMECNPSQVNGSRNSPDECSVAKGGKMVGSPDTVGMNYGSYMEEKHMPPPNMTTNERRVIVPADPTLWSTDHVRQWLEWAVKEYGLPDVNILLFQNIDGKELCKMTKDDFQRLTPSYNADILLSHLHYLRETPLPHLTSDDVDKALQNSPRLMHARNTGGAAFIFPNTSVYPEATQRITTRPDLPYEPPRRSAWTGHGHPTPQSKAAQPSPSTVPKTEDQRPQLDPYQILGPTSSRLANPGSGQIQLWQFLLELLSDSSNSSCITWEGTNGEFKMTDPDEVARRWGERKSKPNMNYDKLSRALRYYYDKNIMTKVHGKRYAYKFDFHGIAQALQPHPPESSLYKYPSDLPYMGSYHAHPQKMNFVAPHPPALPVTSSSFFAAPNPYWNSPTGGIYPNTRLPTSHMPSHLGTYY
Procedure, shortened: as §1

ELF1 = ELF1 (Homo sapiens, UniProt P32519 1-619)
Procedure, shortened: as §1

EHF = molecular target: T5, EHF (Homo sapiens, UniProt Q9NZC4 1-300)
T5 sequence: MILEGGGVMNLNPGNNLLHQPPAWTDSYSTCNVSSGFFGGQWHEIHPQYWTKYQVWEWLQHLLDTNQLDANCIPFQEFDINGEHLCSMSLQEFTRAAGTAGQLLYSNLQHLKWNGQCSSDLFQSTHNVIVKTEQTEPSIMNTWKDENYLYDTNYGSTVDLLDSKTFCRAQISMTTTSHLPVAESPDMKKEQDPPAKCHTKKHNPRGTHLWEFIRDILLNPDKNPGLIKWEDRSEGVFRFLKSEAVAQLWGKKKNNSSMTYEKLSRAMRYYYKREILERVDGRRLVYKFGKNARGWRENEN
Procedure, shortened: as §1

SPI1 = SPI1 (Homo sapiens, UniProt P17947 1-270)
Procedure, shortened: as §1

SPIB = SPIB (Homo sapiens, UniProt Q01892 1-262)
Procedure, shortened: as §1

ELK3 = molecular target: T6, ELK3 (Homo sapiens, UniProt P41970 1-407)
T6 sequence: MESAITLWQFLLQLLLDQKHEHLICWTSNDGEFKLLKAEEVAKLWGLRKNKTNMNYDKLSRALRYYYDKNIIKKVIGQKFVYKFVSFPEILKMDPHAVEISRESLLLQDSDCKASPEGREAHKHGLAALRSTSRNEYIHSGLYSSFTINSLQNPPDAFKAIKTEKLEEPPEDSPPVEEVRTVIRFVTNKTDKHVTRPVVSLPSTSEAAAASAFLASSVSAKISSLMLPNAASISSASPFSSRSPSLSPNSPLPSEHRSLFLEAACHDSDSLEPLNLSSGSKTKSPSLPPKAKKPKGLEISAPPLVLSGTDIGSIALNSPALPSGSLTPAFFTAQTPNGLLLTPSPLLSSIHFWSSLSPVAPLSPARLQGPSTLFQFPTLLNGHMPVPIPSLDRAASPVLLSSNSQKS
Procedure, shortened: as §1

Chain of SPIB (Q01892 whole entry): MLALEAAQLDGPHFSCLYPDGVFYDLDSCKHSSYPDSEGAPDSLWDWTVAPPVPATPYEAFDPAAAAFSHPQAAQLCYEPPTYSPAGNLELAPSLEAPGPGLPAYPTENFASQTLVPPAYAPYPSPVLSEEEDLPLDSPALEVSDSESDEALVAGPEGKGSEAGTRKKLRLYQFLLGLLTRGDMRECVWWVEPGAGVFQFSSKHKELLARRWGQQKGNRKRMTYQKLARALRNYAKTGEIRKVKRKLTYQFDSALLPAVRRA
Chain of ELF1 (P32519 whole entry): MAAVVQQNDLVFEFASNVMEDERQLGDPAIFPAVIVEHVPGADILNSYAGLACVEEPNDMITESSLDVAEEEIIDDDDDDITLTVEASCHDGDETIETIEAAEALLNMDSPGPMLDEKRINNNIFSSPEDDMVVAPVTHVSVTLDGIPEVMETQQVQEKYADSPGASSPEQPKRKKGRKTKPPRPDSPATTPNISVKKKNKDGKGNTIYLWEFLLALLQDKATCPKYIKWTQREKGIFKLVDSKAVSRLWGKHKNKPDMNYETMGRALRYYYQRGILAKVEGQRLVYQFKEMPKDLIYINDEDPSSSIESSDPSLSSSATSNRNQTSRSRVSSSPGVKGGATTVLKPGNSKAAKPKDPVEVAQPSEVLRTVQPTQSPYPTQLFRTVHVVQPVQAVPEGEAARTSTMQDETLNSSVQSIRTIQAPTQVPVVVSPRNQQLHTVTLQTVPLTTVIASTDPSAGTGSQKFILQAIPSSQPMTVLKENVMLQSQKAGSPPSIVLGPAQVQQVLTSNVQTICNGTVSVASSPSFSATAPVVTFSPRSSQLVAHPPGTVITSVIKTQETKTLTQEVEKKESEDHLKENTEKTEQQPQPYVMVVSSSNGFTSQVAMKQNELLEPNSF

Sequence | binding signal (FLI1) | binding signal (ELK1) | binding signal (GABPA) | binding signal (ERG) | binding signal (ELF1) | binding signal (EHF) | binding signal (SPI1) | binding signal (SPIB) | binding signal (ELK3)
CCGCCT | 1.68 fold enrichment (6-mer frequency, TF over GST control) | 1.55 fold enrichment (6-mer frequency, TF over GST control) | 1.55 fold enrichment (6-mer frequency, TF over GST control) | 1.55 fold enrichment (6-mer frequency, TF over GST control) | 1.66 fold enrichment (6-mer frequency, TF over GST control) | 1.67 fold enrichment (6-mer frequency, TF over GST control) | 1.5 fold enrichment (6-mer frequency, TF over GST control) | 1.63 fold enrichment (6-mer frequency, TF over GST control) | 1.82 fold enrichment (6-mer frequency, TF over GST control)
CTTGCT | 1.51 fold enrichment (6-mer frequency, TF over GST control) | 1.35 fold enrichment (6-mer frequency, TF over GST control) | 1.38 fold enrichment (6-mer frequency, TF over GST control) | 1.21 fold enrichment (6-mer frequency, TF over GST control) | 1.33 fold enrichment (6-mer frequency, TF over GST control) | 1.25 fold enrichment (6-mer frequency, TF over GST control) | 1.44 fold enrichment (6-mer frequency, TF over GST control) | 1.34 fold enrichment (6-mer frequency, TF over GST control) | 1.25 fold enrichment (6-mer frequency, TF over GST control)
TTGGCA | 1.15 fold enrichment (6-mer frequency, TF over GST control) | 1.23 fold enrichment (6-mer frequency, TF over GST control) | 1.08 fold enrichment (6-mer frequency, TF over GST control) | 1.15 fold enrichment (6-mer frequency, TF over GST control) | 1.13 fold enrichment (6-mer frequency, TF over GST control) | 1.08 fold enrichment (6-mer frequency, TF over GST control) | 1.16 fold enrichment (6-mer frequency, TF over GST control) | 1.15 fold enrichment (6-mer frequency, TF over GST control) | 1.17 fold enrichment (6-mer frequency, TF over GST control)
TTAGCA | 1.21 fold enrichment (6-mer frequency, TF over GST control) | 1.19 fold enrichment (6-mer frequency, TF over GST control) | 1.16 fold enrichment (6-mer frequency, TF over GST control) | 1.3 fold enrichment (6-mer frequency, TF over GST control) | 1.18 fold enrichment (6-mer frequency, TF over GST control) | 1.21 fold enrichment (6-mer frequency, TF over GST control) | 1.15 fold enrichment (6-mer frequency, TF over GST control) | 1.15 fold enrichment (6-mer frequency, TF over GST control) | 1.17 fold enrichment (6-mer frequency, TF over GST control)
CTCTAG | 1.25 fold enrichment (6-mer frequency, TF over GST control) | 1.26 fold enrichment (6-mer frequency, TF over GST control) | 1.32 fold enrichment (6-mer frequency, TF over GST control) | 1.25 fold enrichment (6-mer frequency, TF over GST control) | 1.38 fold enrichment (6-mer frequency, TF over GST control) | 1.36 fold enrichment (6-mer frequency, TF over GST control) | 1.09 fold enrichment (6-mer frequency, TF over GST control) | 1.22 fold enrichment (6-mer frequency, TF over GST control) | 1.26 fold enrichment (6-mer frequency, TF over GST control)
TCAAAA | 1.12 fold enrichment (6-mer frequency, TF over GST control) | 1.12 fold enrichment (6-mer frequency, TF over GST control) | 1.23 fold enrichment (6-mer frequency, TF over GST control) | 1.14 fold enrichment (6-mer frequency, TF over GST control) | 1.19 fold enrichment (6-mer frequency, TF over GST control) | 1.1 fold enrichment (6-mer frequency, TF over GST control) | 1.3 fold enrichment (6-mer frequency, TF over GST control) | 1.15 fold enrichment (6-mer frequency, TF over GST control) | 1.17 fold enrichment (6-mer frequency, TF over GST control)
ATAACC | 1.21 fold enrichment (6-mer frequency, TF over GST control) | 1.27 fold enrichment (6-mer frequency, TF over GST control) | 1.22 fold enrichment (6-mer frequency, TF over GST control) | 1.13 fold enrichment (6-mer frequency, TF over GST control) | 1.23 fold enrichment (6-mer frequency, TF over GST control) | 1.15 fold enrichment (6-mer frequency, TF over GST control) | 1.06 fold enrichment (6-mer frequency, TF over GST control) | 1.25 fold enrichment (6-mer frequency, TF over GST control) | 1.37 fold enrichment (6-mer frequency, TF over GST control)
